Assay results reported in PubChem BioAssay (Tox21).
Inconclusive results are not listed. Calls of active or inactive are those of the source. Unless noted, calls follow the shape of the dose curve; as a rule, active = well fitted curve in the direction sought with a large enough effect in the repeat runs; inconclusive = weak or mixed curves; inactive = no such curve, though single readings can be large; an effect the other way counts as inactive or inconclusive.

Assays:
[1] = qHTS assay to identify aromatase inhibitors - cell viability counter screen (AID 743084);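 also: cells stimulated with testosterone during compound exposure; nearly all actives have a fitted effect of over 55% in size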
[2] = biological target: Aryl hydrocarbon receptor (Homo sapiens) (UniProt P35869); test: qHTS assay to identify small molecule that activate the aryl hydrocarbon receptor (AhR) signaling pathway (AID 743085);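 also: HG2L7.5c1 human HepG2 liver cells with stably integrated DRE-driven firefly reporter; series mostly up to about 70 µM; nearly all actives have a fitted effect of over 15% in size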
Chain of Aryl hydrocarbon receptor (Homo sapiens) (P35869 whole entry, looked up): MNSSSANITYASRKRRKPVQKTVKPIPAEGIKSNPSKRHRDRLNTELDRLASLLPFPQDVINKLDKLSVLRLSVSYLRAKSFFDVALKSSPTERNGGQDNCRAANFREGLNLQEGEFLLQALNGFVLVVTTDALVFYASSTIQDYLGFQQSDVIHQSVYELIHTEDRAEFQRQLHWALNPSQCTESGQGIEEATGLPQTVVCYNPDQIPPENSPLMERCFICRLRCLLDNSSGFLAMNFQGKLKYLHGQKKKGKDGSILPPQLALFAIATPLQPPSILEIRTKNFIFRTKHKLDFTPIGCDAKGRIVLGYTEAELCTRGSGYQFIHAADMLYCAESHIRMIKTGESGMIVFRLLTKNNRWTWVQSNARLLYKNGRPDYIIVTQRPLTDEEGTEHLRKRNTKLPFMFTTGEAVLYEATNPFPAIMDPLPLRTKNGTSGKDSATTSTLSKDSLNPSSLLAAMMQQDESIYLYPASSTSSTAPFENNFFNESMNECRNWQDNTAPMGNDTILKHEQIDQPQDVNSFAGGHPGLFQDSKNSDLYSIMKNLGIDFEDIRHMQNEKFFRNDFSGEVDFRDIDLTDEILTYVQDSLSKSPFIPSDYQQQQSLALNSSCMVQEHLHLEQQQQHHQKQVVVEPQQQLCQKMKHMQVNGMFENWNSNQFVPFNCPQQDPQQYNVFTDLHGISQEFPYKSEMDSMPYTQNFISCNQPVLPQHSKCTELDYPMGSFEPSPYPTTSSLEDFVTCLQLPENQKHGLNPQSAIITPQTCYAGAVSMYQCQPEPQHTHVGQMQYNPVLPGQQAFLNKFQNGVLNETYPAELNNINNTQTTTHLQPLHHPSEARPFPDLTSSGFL
Procedure, shortened: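 Luminescence (ONE-Glo) from a dioxin-responsive-element luciferase reporter in HG2L7.5c1 HepG2 cells after 24 hr compound exposure at 37C; viability measured by CellTiter-Fluor fluorescence beforehand.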

[3] = qHTS assay to identify small molecule that activate the aryl hydrocarbon receptor (AhR) signaling pathway - cell viability counter screen (AID 743086);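 also: HepG2 liver cells carrying the AhR DRE luciferase reporter; series mostly up to about 70 µM; nearly all actives have a fitted effect of over 45% in size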
Procedure, shortened: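 HepG2-AhR-luc (HG2L7.5c1) cells, 4000/well, were preincubated 5 h at 37C, exposed to compound in qHTS format for 24 hr at 37C, then given CellTiter-Fluor for 30 min; viability was read as fluorescence in the reporter wells.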

[4] = biological target: Peroxisome proliferator-activated receptor gamma (Homo sapiens) (UniProt P37231); test: qHTS assay to identify small molecule agonists of the peroxisome proliferator-activated receptor gamma (PPARg) signaling pathway (AID 743094; active = well fitted activation curve with a large enough effect in the signal ratio in the repeat runs, not every such curve was filed as active; the % refers to the signal ratio)
Chain of Peroxisome proliferator-activated receptor gamma (Homo sapiens) (P37231 whole entry, looked up): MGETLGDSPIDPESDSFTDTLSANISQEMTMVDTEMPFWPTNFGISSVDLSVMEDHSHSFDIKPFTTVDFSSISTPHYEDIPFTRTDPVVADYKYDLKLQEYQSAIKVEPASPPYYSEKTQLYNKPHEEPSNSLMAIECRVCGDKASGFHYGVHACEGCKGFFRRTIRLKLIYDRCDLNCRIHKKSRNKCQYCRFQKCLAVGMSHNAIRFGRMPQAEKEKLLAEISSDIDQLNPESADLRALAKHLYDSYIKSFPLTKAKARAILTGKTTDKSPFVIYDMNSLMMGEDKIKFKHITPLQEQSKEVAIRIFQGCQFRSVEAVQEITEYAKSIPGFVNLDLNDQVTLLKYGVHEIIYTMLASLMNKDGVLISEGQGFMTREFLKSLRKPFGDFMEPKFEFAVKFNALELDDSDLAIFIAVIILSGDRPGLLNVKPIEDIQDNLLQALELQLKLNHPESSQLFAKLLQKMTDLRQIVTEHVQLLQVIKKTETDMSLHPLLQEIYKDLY
Procedure, shortened: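 Following 5 h plating at 37C, PPARg-bla HEK293H cells receive compound or DMSO for 17 h; fluorescence intensity is recorded after LiveBLAzer B/G loading for 1 h at room temperature.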

[5] = biological target: Peroxisome proliferator-activated receptor gamma (Homo sapiens) (UniProt P37231); test: qHTS assay to identify small molecule antagonists of the peroxisome proliferator-activated receptor gamma (PPARg) signaling pathway (AID 743191; calls by dose curve; also: series mostly up to about 63 µM; nearly all actives have a fitted effect of over 30% in size)
Procedure, shortened: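 GeneBLAzer PPARg UAS-bla HEK293H cells carrying a UAS-driven beta-lactamase reporter were plated at 3000 cells/well, preincubated 5 h at 37C, then given compound for 17 h at 37C; LiveBLAzer B/G FRET substrate was read after 1 h at room temperature.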

[6] = qHTS assay to identify small molecule antagonists of the peroxisome proliferator-activated receptor gamma (PPARg) signaling pathway - cell viability counter screen (AID 743194); also: nearly all actives have a fitted effect of over 55% in size
Procedure, shortened: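 PPARg-UAS-bla HEK293H cells were plated, rested 5 h at 37 C, then treated with compounds plus rosiglitazone (50 nM final) for 17 h at 37 C; viability was then read by CellTiter-Glo luminescence after 30 min at room temperature.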

[7] = qHTS assay for small molecule agonists of the antioxidant response element (ARE) signaling pathway (AID 743202; active = well fitted activation curve with a large enough effect in the signal ratio in the repeat runs, not every such curve was filed as active; the % refers to the signal ratio)
Procedure, shortened: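 Read-out: LiveBLAzer B/G FRET substrate fluorescence after 2 h at room temperature, following 16 h compound treatment at 37 C of HepG2 cells carrying an ARE-driven beta-lactamase reporter.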

[8] = qHTS assay for small molecule agonists of the antioxidant response element (ARE) signaling pathway - cell viability counter screen (AID 743203; calls by dose curve; also: nearly all actives have a fitted effect of over 55% in size)
Procedure, shortened: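 Compounds in DMSO were pinned onto ARE-bla HepG2 cells plated 5 hrs earlier at 2,000 cells/well. Sixteen hours later at 37C/5% CO2, CellTiter-Glo was added and luminescence measured after 30 min at room temperature.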

[9] = qHTS assay for small molecule activators of the heat shock response signaling pathway - cell viability counter screen (AID 743209); also: nearly all actives have a fitted effect of over 50% in size
Procedure, shortened: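 Counter screen for cytotoxicity in HeLa HSE-bla reporter cells. Treatment was 5 h at 37 C; viability was detected by luminescent ATP assay (CellTiter-Glo) in the same wells as the beta-lactamase read.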

[10] = qHTS assay to identify small molecule agonists of the peroxisome proliferator-activated receptor delta (PPARd) signaling pathway - cell viability counter screen (AID 743211); also: nearly all actives have a fitted effect of over 55% in size
Procedure, shortened: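 Viability was measured as CellTiter-Glo luminescence (30 min, room temperature) in the same wells as the beta-lactamase readout. GeneBLAzer PPARd UAS-bla HEK293H cells received compound after 5 h plating and were incubated 17 h at 37 C.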

[11] = qHTS assay to identify small molecule antagonists of the peroxisome proliferator-activated receptor delta (PPARd) signaling pathway - cell viability counter screen (AID 743213); also: nearly all actives have a fitted effect of over 50% in size
Procedure, shortened: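 Viability counter-screen, qHTS format: PPARd-bla HEK293H, L165041 300 nM final, 17 h compound exposure at 37 C, CellTiter-Glo luminescence after 30 min RT.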

[12] = biological target: Peroxisome proliferator-activated receptor delta (Homo sapiens) (UniProt Q03181); test: qHTS assay to identify small molecule antagonists of the peroxisome proliferator-activated receptor delta (PPARd) signaling pathway (AID 743215; active = well fitted inhibition curve with a large enough effect in the signal ratio in the repeat runs, not every such curve was filed as active; the % refers to the signal ratio;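 also: cells stimulated with agonist L165041 at 300 nM final during compound exposure; series mostly up to about 62 µM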)
Chain of Peroxisome proliferator-activated receptor delta (Homo sapiens) (Q03181 whole entry, looked up): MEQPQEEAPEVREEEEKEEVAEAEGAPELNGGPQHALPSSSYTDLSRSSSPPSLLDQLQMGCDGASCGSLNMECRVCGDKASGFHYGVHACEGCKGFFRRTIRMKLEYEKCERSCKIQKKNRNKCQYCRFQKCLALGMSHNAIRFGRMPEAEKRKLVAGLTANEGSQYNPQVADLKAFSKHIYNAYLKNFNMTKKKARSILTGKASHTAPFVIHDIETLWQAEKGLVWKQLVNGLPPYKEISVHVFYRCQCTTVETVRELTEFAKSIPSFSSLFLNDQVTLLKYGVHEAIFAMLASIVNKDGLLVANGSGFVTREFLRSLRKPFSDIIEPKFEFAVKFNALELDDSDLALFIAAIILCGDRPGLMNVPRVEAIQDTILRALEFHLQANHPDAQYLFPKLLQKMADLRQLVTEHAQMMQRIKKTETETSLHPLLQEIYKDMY
Procedure, shortened: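 With L165041 present at 300 nM final, compounds were incubated 17 h at 37 C on PPARd UAS-bla HEK293H cells. A FRET-based beta-lactamase substrate was then applied for 2 h at room temperature and fluorescence intensity recorded.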

[13] = biological target: Bile acid receptor (Homo sapiens) (UniProt Q96RI1); test: qHTS assay to identify small molecule antagonists of the farnesoid-X-receptor (FXR) signaling pathway (AID 743217; active = well fitted inhibition curve with a large enough effect in the signal ratio in the repeat runs, not every such curve was filed as active; the % refers to the signal ratio)
Chain of Bile acid receptor (Homo sapiens) (Q96RI1 whole entry, looked up): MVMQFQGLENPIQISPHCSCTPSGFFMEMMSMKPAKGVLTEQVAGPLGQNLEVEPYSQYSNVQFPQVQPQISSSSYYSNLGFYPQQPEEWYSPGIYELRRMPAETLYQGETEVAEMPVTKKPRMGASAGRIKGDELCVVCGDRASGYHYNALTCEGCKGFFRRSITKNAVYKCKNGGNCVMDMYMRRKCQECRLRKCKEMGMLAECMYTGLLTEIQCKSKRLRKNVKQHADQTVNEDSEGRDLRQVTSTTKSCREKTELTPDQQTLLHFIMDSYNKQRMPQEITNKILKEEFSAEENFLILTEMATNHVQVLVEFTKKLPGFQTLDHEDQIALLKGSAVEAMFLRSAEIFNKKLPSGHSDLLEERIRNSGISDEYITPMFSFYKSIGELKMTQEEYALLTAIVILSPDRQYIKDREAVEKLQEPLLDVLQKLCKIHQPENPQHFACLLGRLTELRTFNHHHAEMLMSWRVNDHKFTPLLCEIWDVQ
Procedure, shortened: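 In this cell-based antagonist screen, inhibition of CDCA-driven (50 uM final) UAS-beta-lactamase expression in HEK 293T cells was measured by FRET fluorescence following 16 h compound exposure at 37 °C.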

[14] = qHTS assay to identify small molecule agonists of the farnesoid-X-receptor (FXR) signaling pathway - cell viability counter screen (AID 743218); also: nearly all actives have a fitted effect of over 45% in size
Procedure, shortened: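 After 16 h at 37 C with test compounds, FXR-bla HEK 293T cells were given LiveBLAzer B/G substrate for 2 h at RT and then CellTiter-Glo; luminescence was taken after 30 min.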

[15] = biological target: Bile acid receptor (Homo sapiens) (UniProt Q96RI1); test: qHTS assay to identify small molecule agonists of the farnesoid-X-receptor (FXR) signaling pathway (AID 743220; active = well fitted activation curve with a large enough effect in the signal ratio in the repeat runs, not every such curve was filed as active; the % refers to the signal ratio)
Procedure, shortened: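 Beta-lactamase reporter under UAS control in GeneBLAzer FXR HEK 293T cells (5000/well) measured with LiveBLAzer FRET substrate after 2 h at room temperature. Compound exposure lasted 16 h at 37C.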

[16] = qHTS assay to identify small molecule antagonists of the farnesoid-X-receptor (FXR) signaling pathway - cell viability counter screen (AID 743221; active = well fitted cell-killing curve with a large enough effect in the repeat runs, not every such curve was filed as active; also: nearly all actives have a fitted effect of over 50% in size)
Procedure, shortened: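 Cytotoxicity counter screen run in the FXR-bla reporter wells: HEK 293T cells exposed to compound with 50 uM (final) chenodeoxycholic acid for 16 h, 37 C, then viability measured by CellTiter-Glo luminescence after 30 min, room temperature.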

[17] = biological target: Peroxisome proliferator-activated receptor delta (Homo sapiens) (UniProt Q03181); test: qHTS assay to identify small molecule agonists of the peroxisome proliferator-activated receptor delta (PPARd) signaling pathway (AID 743212; calls by dose curve)
Procedure, shortened: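 GeneBLAzer PPARd UAS-bla HEK293H cells (beta-lactamase reporter under UAS control), plated and rested 5 h at 37 C, then exposed to compounds in DMSO at 37 C; LiveBLAzer B/G FRET substrate added, 2 h room temperature, fluorescence read.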

[18] = biological target: Vitamin D3 receptor (Homo sapiens) (UniProt P11473); test: qHTS assay to identify small molecule agonists of the vitamin D receptor (VDR) signaling pathway (AID 743222; calls by dose curve)
Chain of Vitamin D3 receptor (Homo sapiens) (P11473 whole entry, looked up): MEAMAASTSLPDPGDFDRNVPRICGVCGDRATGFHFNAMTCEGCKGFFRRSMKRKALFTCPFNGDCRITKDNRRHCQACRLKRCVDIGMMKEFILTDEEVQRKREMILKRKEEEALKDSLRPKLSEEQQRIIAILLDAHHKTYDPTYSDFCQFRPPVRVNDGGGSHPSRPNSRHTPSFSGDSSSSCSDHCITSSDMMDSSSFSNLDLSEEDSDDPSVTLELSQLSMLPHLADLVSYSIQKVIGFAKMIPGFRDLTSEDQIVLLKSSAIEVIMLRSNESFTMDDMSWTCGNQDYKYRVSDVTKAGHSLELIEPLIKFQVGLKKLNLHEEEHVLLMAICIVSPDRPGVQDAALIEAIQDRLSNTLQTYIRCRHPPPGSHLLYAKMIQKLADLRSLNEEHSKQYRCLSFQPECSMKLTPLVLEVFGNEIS
Procedure, shortened: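 VDR-bla cells were seeded, left 4 h, treated with compounds in DMSO for 16 h, incubated 2 h at RT with B/G FRET substrate, and read for fluorescence.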

[19] = biological target: Vitamin D3 receptor (Homo sapiens) (UniProt P11473); test: qHTS assay to identify small molecule antagonists of the vitamin D receptor (VDR) signaling pathway (AID 743223; active = well fitted inhibition curve with a large enough effect in the signal ratio in the repeat runs, not every such curve was filed as active; the % refers to the signal ratio)
Procedure, shortened: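 Antagonist mode: compound added to VDR-bla cells alongside agonist 1alpha,25-dihydroxyvitamin D3 (3 nM final), incubation 16 h at 37C. Read-out is LiveBLAzer FRET fluorescence, 2 h at room temperature.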

[20] = qHTS assay for small molecule activators of the heat shock response signaling pathway (AID 743210; active = well fitted activation curve with a large enough effect in the signal ratio in the repeat runs, with a control signal flat, not every such curve was filed as active; the % refers to the signal ratio; also: series mostly up to about 63 µM)
Procedure, shortened: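 HSE-bla HeLa cells (beta-lactamase reporter under heat shock response elements) were exposed to compounds for 5 h at 37 C, then loaded with LiveBLAzer B/G FRET substrate for 2.5 h at room temperature before fluorescence reading.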
% is scaled to controls: 0 for no effect and ±100 for the full control effect.

NS(=O)(=O)c1ccc(C(=O)O)cc1
inactive: Potency [1] | Potency [2] | Potency [3] | outcome [4] | Potency [5] | outcome [6] | Potency [7] | Potency [8] | outcome [9] | Potency [10] | Potency [11] | Potency [12] | outcome [13] | Potency [14] | outcome [15] | Potency [16]

CCC(C)S (stereo not given)
inactive: activity change, negative = cytotoxicity [1] -1.89% [at 3.79 µM] | activation [2] 2.05% [at 3.79 µM] | viability change, negative = cytotoxic [3] -4.09% [at 3.79 µM] | activation [4] 4.65% [at 3.17 µM] | ratio activity, negative = inhibition [5] 25.6% [at 2.7 µM] | activity change, negative = cytotoxicity [6] -9.73% [at 2.7 µM] | activation [7] 1.05% [at 3.74 µM] | viability change, negative = cytotoxic [8] 9.9% [at 3.74 µM] | activity change, negative = cytotoxicity [9] -3.21% [at 2.7 µM] | activity change, negative = cytotoxicity [10] 2.23% [at 2.7 µM] | activation [17] -4.14% [at 2.7 µM] | viability change, negative = cytotoxic [11] 4.88% [at 2.83 µM] | ratio activity, negative = inhibition [12] 5.9% [at 2.83 µM] | activity change, negative = inhibition [13] 3.24% [at 2.69 µM] | viability change, negative = cytotoxic [14] 7.12% [at 2.7 µM] | activation [15] -0.872% [at 2.7 µM] | activity change, negative = cytotoxicity [16] 5.23% [at 2.69 µM] | activation [18] 12.2% [at 2.71 µM] | activity change, negative = inhibition [19] 0.31% [at 3.11 µM]

CC(=O)CC(C)(C)C1CCCCC1
inactive: Potency [1] | Potency [2] | Potency [3] | outcome [4] | Potency [5] | outcome [6] | Potency [7] | Potency [8] | outcome [9] | outcome [20] | Potency [10] | outcome [17] | Potency [11] | Potency [12] | Potency [14] | Potency [16]

CC1(C)C(O)C(C)(C)C1O (stereo not given)
inactive: Potency [1] | Potency [2] | Potency [3] | outcome [4] | Potency [5] | outcome [6] | Potency [7] | Potency [8] | outcome [9] | outcome [20] | Potency [10] | outcome [17] | Potency [11] | Potency [12] | Potency [14] | Potency [16] | outcome [18] | outcome [19]

CCn1nc(C(=O)O)c(=O)c2cc3c(cc21)OCO3
inactive: Potency [1] | Potency [2] | Potency [3] | outcome [4] | Potency [5] | outcome [6] | Potency [7] | Potency [8] | outcome [9] | outcome [20] | Potency [10] | outcome [17] | Potency [11] | Potency [12] | Potency [14] | Potency [16] | outcome [18]

CC/C=C\CCOC(C)=O
inactive: Potency [1] | Potency [2] | Potency [3] | outcome [4] | Potency [5] | outcome [6] | Potency [7] | Potency [8] | outcome [9] | outcome [20] | Potency [10] | Potency [11] | Potency [12] | outcome [13] | Potency [14] | outcome [15] | Potency [16] | outcome [18] | outcome [19]

CC(C)(CC(=O)O)C(=O)O
inactive: Potency [1] | Potency [2] | Potency [3] | outcome [4] | Potency [5] | outcome [6] | Potency [7] | Potency [8] | outcome [9] | Potency [10] | outcome [17] | Potency [11] | Potency [12] | Potency [14] | Potency [16] | outcome [18] | outcome [19]

NCCCNCCSP(=O)(O)O
inactive: Potency [1] | Potency [2] | Potency [3] | outcome [4] | ratio activity, negative = inhibition [5] -8.68% [at 13.2 µM] | activity change, negative = cytotoxicity [6] -6.69% [at 13.2 µM] | activation [7] -5.66% [at 8.36 µM] | viability change, negative = cytotoxic [8] 1.31% [at 8.36 µM] | activity change, negative = cytotoxicity [9] 4.97% [at 13.2 µM] | activation [20] -0.51% [at 13.2 µM] | activity change, negative = cytotoxicity [10] 8.83% [at 13.2 µM] | activation [17] -0.031% [at 13.2 µM] | viability change, negative = cytotoxic [11] 1.09% [at 13.7 µM] | ratio activity, negative = inhibition [12] -0.162% [at 13.7 µM] | activity change, negative = inhibition [13] 5.47% [at 13.2 µM] | viability change, negative = cytotoxic [14] 7.81% [at 13.2 µM] | activation [15] 0.213% [at 13.2 µM] | activity change, negative = cytotoxicity [16] 2.46% [at 13.2 µM]

N=C(N)c1ccccc1
inactive: Potency [1] | Potency [2] | Potency [3] | outcome [4] | Potency [5] | outcome [6] | Potency [7] | Potency [8] | outcome [9] | outcome [20] | Potency [10] | Potency [11] | Potency [12] | Potency [16] | outcome [18]

O=c1[nH]c(=O)n([C@H]2C[C@H](O)[C@@H](CO)O2)cc1I
inactive: Potency [1] | Potency [2] | Potency [3] | outcome [4] | Potency [5] | outcome [6] | Potency [7] | Potency [8] | outcome [9] | outcome [20] | Potency [10] | Potency [11] | Potency [12] | Potency [14] | Potency [16] | outcome [18] | outcome [19]

CC(C)(O)C(=O)c1ccccc1
inactive: Potency [1] | Potency [2] | Potency [3] | outcome [4] | Potency [5] | outcome [6] | Potency [7] | Potency [8] | outcome [9] | Potency [10] | outcome [17] | outcome [13] | Potency [14] | outcome [15] | Potency [16] | outcome [18]

CCO[Si](CCC1CCC2OC2C1)(OCC)OCC (stereo not given)
inactive: Potency [1] | Potency [2] | Potency [3] | outcome [4] | Potency [5] | outcome [6] | Potency [7] | Potency [8] | outcome [9] | outcome [20] | Potency [10] | Potency [11] | Potency [12] | outcome [13] | Potency [14] | outcome [15] | Potency [16] | outcome [18] | outcome [19]

COc1cc(C(=O)N2CCCCCCC2)cc(OC)c1OC
inactive: Potency [1] | Potency [2] | Potency [3] | outcome [4] | Potency [5] | outcome [6] | Potency [7] | Potency [8] | outcome [9] | outcome [20] | Potency [10] | outcome [17] | Potency [12] | outcome [13] | Potency [14] | outcome [15] | Potency [16] | outcome [18]
